Measurements reported in PubChem BioAssay.
Active and inactive are the calls of the source. The rule behind the calls is not given here.

The compounds below were run on Aerobactin synthetase IucA (Klebsiella pneumoniae hvKP1) (assay: Biochemical IucA enzyme inhibition primary screen of the Spectrum library (AID 1346200;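 note: 100% = wells without compound and 0% = wells lacking enzyme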)). Conditions: malachite green pyrophosphate, A620, at 8 µM, hits give low values.

Compound | activity remaining
CC1(C)C=Cc2cc3ccc(=O)oc3cc2O1 | 119% (inactive)
COC1(C)CCC2OC2(C)CCC2C1CC2(C)C (configuration not stated) | 113% (inactive)
COc1cc2c3cc1Oc1cc(ccc1O)C[C@@H]1c4c(cc(OC)c(O)c4Oc4ccc(cc4)C[C@@H]3N(C)CC2)CC[N+]1(C)C | 99.6% (inactive)
CC1(C)C2CC[C@]3(C)C(C(=O)C=C4[C@@H]5C[C@@](C)(C(=O)O)CC[C@]5(C)CC[C@]43C)[C@@]2(C)CC[C@@H]1OC(=O)CCC(=O)O (some centres not stated) | 120% (inactive)
Cc1onc(-c2ccccc2)c1C(=O)NC1C(=O)N2[C@@H]1SC(C)(C)[C@@H]2C(=O)O (some centres not stated) | 106% (inactive)
C/C1=C/CC(C)(C)/C=C/C/C(C)=C/CC1 | 122% (inactive)
NCC(O)CC(=O)O (configuration not stated) | 98.6% (inactive)
CC(=O)Oc1cc2c(c(C)c1OC(C)=O)CC=C1[C@@]2(C)CC[C@@]2(C)C3C[C@](C)(C(=O)O)CC[C@]3(C)CC[C@]12C (some centres not stated) | 95.9% (inactive)
CCCc1ncc(C[n+]2ccccc2C)c(N)n1 | 111% (inactive)
CC(O)(P(=O)(O)O)P(=O)(O)O | 119% (inactive)
CCCCCC(=O)Cc1cc(O)cc(O)c1C(=O)Oc1cc(CC(=O)CCCCC)c(C(=O)O)c(OC)c1 | 106% (inactive)
C[C@@H]1O[C@@H](OC[C@H]2OC(Oc3c(-c4ccc(O)c(O)c4)oc4cc(O)cc(O)c4c3=O)[C@H](O)[C@@H](O)[C@@H]2O)[C@H](O)[C@H](O)[C@H]1O (some centres not stated) | 101% (inactive)
CC(=O)O[C@@](C)(CCC=C(C)C)C1CC=C(C)CC1 (some centres not stated) | 91.6% (inactive)
CN1C2CCC1CC(OC(=O)C(CO)c1ccccc1)C2 (configuration not stated) | 108% (inactive)
CC1(C)O[C@@H]2CC3C4CCC5=CC(=O)CCC5(C)C4(F)C(O)CC3(C)[C@]2(C(=O)CCl)O1 (some centres not stated) | 93.6% (inactive)
C=C1C(=O)O[C@@H]2C3OC3(C)CC/C=C(\C)CC[C@@H]12 (some centres not stated) | 105% (inactive)
CCCc1cc(C(N)=S)ccn1 | 110% (inactive)
COC(=O)C1=CO[C@@H](O[C@@H]2O[C@H](CO)[C@@H](O)[C@H](O)[C@H]2O)[C@@H]2[C@@H](C)[C@@H](O)C[C@H]12 | 101% (inactive)
COc1ccc2c(c1OC)C(=O)O[C@H]2[C@H]1c2c(cc3c(c2OC)OCO3)CCN1C | 116% (inactive)

Compound | activity remaining
C[C@@H]1O[C@@H](O[C@H]2[C@@H](Oc3cc(O)c4c(c3)O[C@H](c3ccc(O)cc3)CC4=O)O[C@H](CO)[C@@H](O)[C@@H]2O)[C@H](O)[C@H](O)[C@H]1O | 117% (inactive)
N[C@@H](CCC(=O)N[C@@H](CS)C(=O)NCC(=O)O)C(=O)O | 101% (inactive)
COc1cc(C(=O)NCCCCCC(=O)O)cc(OC)c1OC | 120% (inactive)
NC(=O)c1ccc[n+]([C@@H]2O[C@H](COP(=O)([O-])OP(=O)(O)OC[C@H]3O[C@@H](n4cnc5c(N)ncnc54)[C@H](OP(=O)(O)O)[C@@H]3O)[C@@H](O)[C@H]2O)c1 | 101% (inactive)
CCCCc1nc(Cl)c(CO)n1Cc1ccc(-c2ccccc2-c2nn[nH]n2)cc1 | 110% (inactive)
Cc1cc(/C=C/c2ccc3cc(N(C)C)ccc3[n+]2C)c(C)n1-c1ccccc1 | 72.1% (inactive)
CCCCCCCC/C=C/CCCCCCCCOP(=O)([O-])OCC[N+](C)(C)C | 96.1% (inactive)
O=C(/C=C/c1ccccc1)c1ccc(O)cc1 | 95.4% (inactive)
C[C@]12C=CC(=O)C=C1CCC1C3C[C@@H](O)[C@](O)(C(=O)CO)[C@@]3(C)C[C@H](O)[C@@]12F (some centres not stated) | 125% (inactive)
CN1CCN(C(c2ccccc2)c2ccccc2)CC1 | 113% (inactive)
C/C1=C\CC(C)(C)/C=C/CC2(C)OC2CC1 (configuration not stated) | 107% (inactive)
O=C1CCC(N2C(=O)c3ccccc3C2=O)C(=O)N1 (configuration not stated) | 117% (inactive)
Cc1cccc(N(C)C(=S)Oc2ccc3ccccc3c2)c1 | 116% (inactive)
CCCCC(=O)O[C@H]1CCC2C3CCc4cc(O)ccc4C3CC[C@@]21C (some centres not stated) | 97.5% (inactive)
CC1=CC(=O)C2C(C)(C)CCC[C@]2(C)[C@@]1(O)CCc1ccoc1 (some centres not stated) | 105% (inactive)
CC(=O)NCCCCCC(=O)O | 124% (inactive)
CCCCC1=NC2(CCCC2)C(=O)N1Cc1ccc(-c2ccccc2-c2nn[nH]n2)cc1 | 121% (inactive)
Nc1ncnc2c1ncn2C1C[C@H](O)[C@@H](CO)O1 (some centres not stated) | 125% (inactive)
